Source: PubChem BioAssay (EPA / NIEHS)
Records with an inconclusive call do not appear. Activity calls are given as the source filed them. Rule for the calls, unless noted: active = hit-call score of the fitted dose curve at least 0.9, where 1 is the maximum; inactive = score below 0.9.

Key:
[1] = ATG_DR4_LXR_CIS: Attagene CIS-FACTORIAL HepG2 Assay for human Liver X Receptor (LXR), DR4 submotif (AID 2282929); settings: HepG2 Attagene DR4 cis-reporter, mRNA transcription; actives raise or lower the signal
Method in brief: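 Measures endogenous transcription factor activity via a DR4-driven reporter transcript in human HepG2 cells. Compounds incubated 24 h; mRNA quantified by RT-PCR and capillary electrophoresis, analysed as gain or loss of signal versus DMSO.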

[2] = molecular target: Hepatocyte nuclear factor 3-beta (Homo sapiens) (UniProt Q9Y261); assay: ATG_FoxA2_CIS: Attagene CIS-FACTORIAL HepG2 Assay for human Forkhead box A2 (FOXA2) (AID 2282942); settings: HepG2 cis-reporter transcription factor activity, 24 h; actives raise or lower the signal
Method in brief: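 In transiently transfected human HepG2 cells, promoter-driven reporter mRNA levels after 24 h chemical exposure are determined via RT-PCR with capillary electrophoresis. DMSO serves as baseline for bidirectional fitting.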

[3] = molecular target: Hypoxia-inducible factor 1-alpha (Homo sapiens) (UniProt Q16665); assay: ATG_HIF1a_CIS: Attagene CIS-FACTORIAL HepG2 Assay for human Hypoxia Inducible Factor 1 (HIF1A) (AID 2282951); settings: HepG2 Attagene cis-factorial HIF1a reporter transcription; actives raise or lower the signal
Method in brief: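 In this multiplexed cell assay, HepG2 cells bearing transfected cis reporters are dosed for 24 h and reporter mRNA is read by RT-PCR plus capillary electrophoresis; signal increases and decreases are both scored against DMSO.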

[4] = molecular target: Heat shock factor protein 1 (Homo sapiens) (UniProt Q00613); assay: ATG_HSE_CIS: Attagene CIS-FACTORIAL HepG2 Assay for human Heat Shock Transcription Factor 1 (HSE) (AID 2282953); settings: HepG2 HSE cis-reporter, Attagene RNA transcription; actives raise or lower the signal
Method in brief: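 Endogenous transcription factor activity in transiently transfected HepG2, read as reporter mRNA by RT-PCR with fluorescent capillary electrophoresis after 24 h. Gain or loss of signal fitted versus DMSO baseline.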

[5] = ATG_RORE_CIS: Attagene CIS-FACTORIAL HepG2 Assay for human RAR-related Orphan Receptor Element (RORE) (AID 2282959); settings: HepG2 Attagene cis-factorial RORE reporter, mRNA; actives raise or lower the signal
Method in brief: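 Fluorescence intensity of reporter-specific cDNA fragments, separated by capillary electrophoresis, gives the signal. Source: HepG2 liver cells transiently transfected with cis-element reporters and exposed 24 h; DMSO-normalized bidirectional fit.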

[6] = molecular target: Signal transducer and activator of transcription 3 (Homo sapiens) (UniProt P40763); assay: ATG_STAT3_CIS: Attagene CIS-FACTORIAL HepG2 Assay for human Signal Transducer and Activator of Transcription 3 (STAT3) (AID 2282963); settings: HepG2, Attagene cis-factorial STAT3 reporter transcription; actives raise or lower the signal
Method in brief: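 HepG2, MRTU-transfected, 24 h dosing. RNA → RT → PCR → FAM label → HpaI → CE. Bidirectional fit vs DMSO.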

[7] = ATG_TCF_b_cat_CIS: Attagene CIS-FACTORIAL HepG2 Assay for human T-Cell-Factor with beta-catenin (TCF/b-cat) (AID 2282965); settings: HepG2 TCF/beta-catenin cis-reporter transcription, actives raise or lower the signal
Method in brief: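 In this cis-format system, transfected HepG2 cells report endogenous transcription factor activity. Readout after 24 h exposure is reporter transcript abundance from RT-PCR and capillary electrophoresis, analysed for gain or loss of signal versus DMSO.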

[8] = ATG_TAL_CIS: Attagene CIS-FACTORIAL HepG2 Assay for human TAL Basal Promoter (AID 2282966); settings: HepG2 Attagene cis-factorial TAL promoter reporter; actives raise or lower the signal;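 note: background control endpoint measuring basal TAL promoter reporter mRNA not a specific factor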
Method in brief: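 After 24 hours of chemical exposure, transfected HepG2 cells yielded RNA that was converted to 6-FAM-labelled, HpaI-digested reporter fragments for capillary electrophoresis. Values derive from bidirectional fitting against DMSO controls.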

[9] = ATG_TGFb_CIS: Attagene CIS-FACTORIAL HepG2 Assay for human Transforming Growth Factor (TGF) (AID 2282967); settings: HepG2 Attagene CIS TGFb reporter, mRNA transcription; actives raise or lower the signal
Method in brief: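 Endogenous TGFB1-linked transcription factor activity read as reporter mRNA via RT-PCR and capillary electrophoresis, 24 h after dosing transiently transfected HepG2 cells. Gain or loss of signal fitted relative to DMSO.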

[10] = ATG_VDRE_CIS: Attagene CIS-FACTORIAL HepG2 Assay for human Vitamin D Receptor Element (VDRE) (AID 2282968); settings: HepG2 VDRE cis-reporter transcription, actives raise or lower the signal
Method in brief: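 Steps: transfect HepG2 with multiple reporter transcription units; dose chemicals 24 h; isolate RNA; RT-PCR; label with 6-FAM primer extension; HpaI digest; capillary electrophoresis. Curves fitted both directions against DMSO.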

[11] = molecular target: X-box-binding protein 1 (Homo sapiens) (UniProt P17861); assay: ATG_Xbp1_CIS: Attagene CIS-FACTORIAL HepG2 Assay for human X-box Binding Protein 1 (XBP1) (AID 2282972); settings: HepG2 XBP1 cis-element reporter, Attagene multiplex; actives raise or lower the signal
Method in brief: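 Human hepatoma HepG2, cis-element reporter system, 24 h treatment; mRNA quantified by RT-PCR/CE fluorescence; fit relative to DMSO.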

[12] = molecular target: Transcriptional activator Myb (Homo sapiens) (UniProt P10242); assay: ATG_Myb_CIS: Attagene CIS-FACTORIAL HepG2 Assay for human Myeloblastosis (Myb) Proto-Oncogene Transcription Factor (AID 2282986); settings: HepG2 Attagene CIS-FACTORIAL Myb reporter transcription; actives raise or lower the signal
Method in brief: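 Fluorescence signals from capillary electrophoresis of RT-PCR-amplified reporter cDNA give the read-out. Cells: HepG2 transfected with multiple cis-regulated reporter units. Exposure lasts 24 hours; DMSO defines baseline for gain or loss of signal.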

[13] = molecular target: Nuclear respiratory factor 1 (Homo sapiens) (UniProt Q16656); assay: ATG_NRF1_CIS: Attagene CIS-FACTORIAL HepG2 Assay for human Nuclear Respiratory Factor 1 (NRF1) Orphan Gene (AID 2282987); settings: HepG2 NRF1 cis-element reporter, Attagene multiplex; actives raise or lower the signal
Method in brief: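 Transcriptional reporter readout, one component of a 52-endpoint multiplexed HepG2 panel. Exposure 24 h; mRNA detected via RT-PCR and fluorescent capillary electrophoresis; fitting in both directions against DMSO.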

[14] = molecular target: Myc proto-oncogene protein (Homo sapiens) (UniProt P01106); assay: ATG_Myc_CIS: Attagene CIS-FACTORIAL HepG2 Assay for human Myelocytomatosis (Myc) Proto-Oncogene Transcription Factor (AID 2282990); settings: HepG2, Attagene cis-reporter transcription factor activity; actives raise or lower the signal
Method in brief: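 DMSO-normalised, bidirectionally fitted reporter mRNA signal. HepG2 cells transfected with cis reporter constructs, treated 24 h; transcripts detected by RT-PCR, 6-FAM primer extension and CE.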

[15] = ATG_NRF2_ARE_CIS: Attagene CIS-FACTORIAL HepG2 Assay for human Nuclear Factor Erythroid 2 Related Factor 2 (NFR2) response to Antioxidant Response Elements (ARE) (AID 2282992); settings: HepG2 Attagene ARE/NRF2 reporter, transcription factor activity; actives raise or lower the signal;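 for AC50: reporter mRNA level measured by RT-PCR and capillary electrophoresis fluorescence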
Method in brief: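 Fluorescence intensity of reporter-specific cDNA fragments, separated by capillary electrophoresis, reflects mRNA induction in transfected HepG2 cells at 24 h. Activity is fitted bidirectionally, DMSO serving as baseline.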

[16] = molecular target: Cellular tumor antigen p53 (Homo sapiens) (UniProt P04637); assay: ATG_p53_CIS: Attagene CIS-FACTORIAL HepG2 Assay for human p53 Transcription Factor (AID 2282994); settings: HepG2 p53 cis-element reporter, Attagene mRNA; actives raise or lower the signal
Method in brief: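 Transiently transfected HepG2 (multiple cis reporter transcription units); exposure 24 h; reporter RNA via RT-PCR, 6-FAM extension, 2 h HpaI digest at 37 C, CE detection; DMSO baseline.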

[17] = molecular target: Nuclear receptor subfamily 1 group I member 2 (Homo sapiens) (UniProt O75469); assay: ATG_PXR_TRANS: Attagene TRANS-FACTORIAL HepG2 Assay for human Pregnane X Receptor (PXR) (AID 2283008; active = hit-call score of the fitted dose curve at least 0.9, where 1 is the maximum)
Method in brief: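 Transient HepG2 transfectants carrying multiplexed reporter transcription units; PXR activity read through a Gal4 chimera. 24 h exposure. RT-PCR/CE fluorescence; upward curve fit referenced to DMSO.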

[18] = ATG_XTT_Cytotoxicity: Cytotoxicity Assessment in the Attagene TRANS-FACTORIAL HepG2 Assay (AID 2283584; active = hit-call score of the fitted dose curve at least 0.9, where 1 is the maximum)
Method in brief: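 Cells: human HepG2, transiently transfected with MRTU reporter constructs. Exposure 24 h. Readout: XTT, cell number. Baseline/neg ctrl DMSO; loss-of-signal scored.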

[19] = ATG_AP_1_CIS: Attagene CIS-FACTORIAL HepG2 Assay for human Activator Protein 1 (AP-1) (AID 2282931); settings: HepG2 Attagene cis-factorial AP-1 reporter mRNA; actives raise or lower the signal
Method in brief: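 Bidirectional concentration-response fitting against DMSO controls. Underlying signal: reporter mRNA from cis-promoter constructs in transiently transfected HepG2, measured after 24 h by RT-PCR and capillary electrophoresis.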

[20] = ATG_Oct_MLP_CIS: Attagene CIS-FACTORIAL HepG2 Assay for human Octamer-Binding Transcription Factor (Oct) (AID 2282993); settings: HepG2 Attagene cis-factorial Oct reporter, mRNA; actives raise or lower the signal
Method in brief: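 Readout is reporter transcript level from RT-PCR with fluorescent primer extension and capillary electrophoresis, fitted in both directions against DMSO. Transfected HepG2 reporter units report endogenous factor activity after 24 h dosing.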

Measured: AC50

Chain of Heat shock factor protein 1 (Homo sapiens) (Q00613 whole entry, looked up): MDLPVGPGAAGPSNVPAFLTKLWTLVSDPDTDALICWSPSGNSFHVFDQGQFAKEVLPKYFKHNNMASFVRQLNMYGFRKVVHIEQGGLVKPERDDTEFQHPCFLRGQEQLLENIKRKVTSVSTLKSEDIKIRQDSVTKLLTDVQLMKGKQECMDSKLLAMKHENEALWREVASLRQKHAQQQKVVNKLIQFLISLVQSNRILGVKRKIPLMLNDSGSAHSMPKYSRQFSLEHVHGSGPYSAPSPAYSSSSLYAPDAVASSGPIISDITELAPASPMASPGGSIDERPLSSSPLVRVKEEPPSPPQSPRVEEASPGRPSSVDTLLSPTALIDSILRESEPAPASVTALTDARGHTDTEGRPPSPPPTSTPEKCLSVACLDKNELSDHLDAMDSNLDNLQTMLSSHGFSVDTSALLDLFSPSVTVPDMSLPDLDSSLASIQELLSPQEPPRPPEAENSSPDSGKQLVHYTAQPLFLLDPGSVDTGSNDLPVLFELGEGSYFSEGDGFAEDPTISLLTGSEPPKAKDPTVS
Chain of Hypoxia-inducible factor 1-alpha (Homo sapiens) (Q16665 whole entry, looked up): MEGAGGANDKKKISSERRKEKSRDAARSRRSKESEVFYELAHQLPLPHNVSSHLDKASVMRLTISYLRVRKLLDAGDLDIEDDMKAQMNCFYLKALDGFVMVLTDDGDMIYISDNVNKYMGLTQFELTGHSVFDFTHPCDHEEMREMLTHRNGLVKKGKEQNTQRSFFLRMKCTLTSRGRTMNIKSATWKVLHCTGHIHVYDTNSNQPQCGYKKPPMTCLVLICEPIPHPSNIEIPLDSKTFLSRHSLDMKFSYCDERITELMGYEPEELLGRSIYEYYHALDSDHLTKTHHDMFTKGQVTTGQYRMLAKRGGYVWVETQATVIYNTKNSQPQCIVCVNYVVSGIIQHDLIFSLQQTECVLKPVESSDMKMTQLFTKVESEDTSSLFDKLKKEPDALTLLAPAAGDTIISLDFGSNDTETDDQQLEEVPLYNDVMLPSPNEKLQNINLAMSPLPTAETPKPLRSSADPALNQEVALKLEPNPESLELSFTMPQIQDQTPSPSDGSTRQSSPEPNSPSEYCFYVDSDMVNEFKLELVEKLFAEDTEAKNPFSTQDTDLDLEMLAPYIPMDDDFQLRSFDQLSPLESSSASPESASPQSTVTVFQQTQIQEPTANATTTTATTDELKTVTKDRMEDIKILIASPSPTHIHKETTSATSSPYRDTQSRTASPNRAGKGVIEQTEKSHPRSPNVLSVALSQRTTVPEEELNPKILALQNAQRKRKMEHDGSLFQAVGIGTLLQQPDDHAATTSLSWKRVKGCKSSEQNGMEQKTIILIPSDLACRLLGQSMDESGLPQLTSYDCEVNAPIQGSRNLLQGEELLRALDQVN
Chain of Myc proto-oncogene protein (Homo sapiens) (P01106 whole entry, looked up): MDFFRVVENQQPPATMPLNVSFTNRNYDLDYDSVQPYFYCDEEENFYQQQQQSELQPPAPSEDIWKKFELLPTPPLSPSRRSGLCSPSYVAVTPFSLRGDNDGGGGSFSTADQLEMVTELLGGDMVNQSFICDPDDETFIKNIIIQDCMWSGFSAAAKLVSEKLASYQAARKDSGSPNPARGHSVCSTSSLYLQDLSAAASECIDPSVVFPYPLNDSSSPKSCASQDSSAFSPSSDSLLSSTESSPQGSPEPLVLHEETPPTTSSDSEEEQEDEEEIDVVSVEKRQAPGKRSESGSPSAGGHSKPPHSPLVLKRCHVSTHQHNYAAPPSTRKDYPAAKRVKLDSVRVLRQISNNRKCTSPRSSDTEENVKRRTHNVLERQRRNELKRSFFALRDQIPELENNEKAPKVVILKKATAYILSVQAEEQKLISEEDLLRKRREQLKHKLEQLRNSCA
Chain of Nuclear respiratory factor 1 (Homo sapiens) (Q16656 whole entry, looked up): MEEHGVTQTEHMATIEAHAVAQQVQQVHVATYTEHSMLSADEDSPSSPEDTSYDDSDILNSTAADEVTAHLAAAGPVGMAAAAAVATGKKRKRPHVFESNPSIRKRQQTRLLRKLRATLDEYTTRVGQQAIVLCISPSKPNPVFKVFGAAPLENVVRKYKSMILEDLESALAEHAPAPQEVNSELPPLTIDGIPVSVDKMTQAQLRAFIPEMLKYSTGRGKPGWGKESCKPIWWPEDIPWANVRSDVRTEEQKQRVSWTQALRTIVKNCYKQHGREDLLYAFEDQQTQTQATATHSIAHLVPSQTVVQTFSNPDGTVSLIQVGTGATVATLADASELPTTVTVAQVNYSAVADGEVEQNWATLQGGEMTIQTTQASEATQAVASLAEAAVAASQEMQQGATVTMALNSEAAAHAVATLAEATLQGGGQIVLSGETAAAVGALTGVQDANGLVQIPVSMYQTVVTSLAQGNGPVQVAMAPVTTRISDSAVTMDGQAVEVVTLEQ
Chain of X-box-binding protein 1 (Homo sapiens) (P17861 whole entry, looked up): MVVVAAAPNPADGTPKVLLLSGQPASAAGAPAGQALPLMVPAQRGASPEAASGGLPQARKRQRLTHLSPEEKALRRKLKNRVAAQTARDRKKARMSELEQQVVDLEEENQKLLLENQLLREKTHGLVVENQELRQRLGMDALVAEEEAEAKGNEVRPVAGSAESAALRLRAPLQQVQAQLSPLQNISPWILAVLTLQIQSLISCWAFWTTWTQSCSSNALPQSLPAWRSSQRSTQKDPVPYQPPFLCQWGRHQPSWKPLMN
Chain of Hepatocyte nuclear factor 3-beta (Homo sapiens) (Q9Y261 whole entry, looked up): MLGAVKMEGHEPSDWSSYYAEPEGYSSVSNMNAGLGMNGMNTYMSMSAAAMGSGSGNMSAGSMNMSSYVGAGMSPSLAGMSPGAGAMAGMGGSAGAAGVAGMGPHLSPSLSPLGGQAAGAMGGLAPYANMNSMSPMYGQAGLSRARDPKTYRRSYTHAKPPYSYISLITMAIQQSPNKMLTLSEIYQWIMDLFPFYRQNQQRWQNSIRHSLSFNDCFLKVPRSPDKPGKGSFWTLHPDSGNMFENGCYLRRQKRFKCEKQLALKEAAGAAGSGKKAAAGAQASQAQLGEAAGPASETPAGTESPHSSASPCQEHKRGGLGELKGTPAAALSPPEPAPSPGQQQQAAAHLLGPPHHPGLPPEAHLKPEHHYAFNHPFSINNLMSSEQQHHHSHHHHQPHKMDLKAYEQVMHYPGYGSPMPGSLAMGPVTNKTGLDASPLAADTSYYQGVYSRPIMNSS
Chain of Nuclear receptor subfamily 1 group I member 2 (Homo sapiens) (O75469 whole entry, looked up, the tested form may be a part): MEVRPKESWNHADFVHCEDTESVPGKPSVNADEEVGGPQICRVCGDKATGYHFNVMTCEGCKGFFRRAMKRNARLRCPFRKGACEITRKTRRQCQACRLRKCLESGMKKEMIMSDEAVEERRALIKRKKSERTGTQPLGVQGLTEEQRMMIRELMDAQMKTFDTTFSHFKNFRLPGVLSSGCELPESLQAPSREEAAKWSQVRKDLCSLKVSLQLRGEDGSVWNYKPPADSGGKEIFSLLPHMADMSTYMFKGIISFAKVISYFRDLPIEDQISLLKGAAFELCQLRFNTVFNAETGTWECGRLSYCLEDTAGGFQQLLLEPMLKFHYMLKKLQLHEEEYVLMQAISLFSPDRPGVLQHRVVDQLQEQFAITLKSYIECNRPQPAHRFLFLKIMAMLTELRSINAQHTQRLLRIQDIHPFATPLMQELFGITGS
Chain of Signal transducer and activator of transcription 3 (Homo sapiens) (P40763 whole entry, looked up): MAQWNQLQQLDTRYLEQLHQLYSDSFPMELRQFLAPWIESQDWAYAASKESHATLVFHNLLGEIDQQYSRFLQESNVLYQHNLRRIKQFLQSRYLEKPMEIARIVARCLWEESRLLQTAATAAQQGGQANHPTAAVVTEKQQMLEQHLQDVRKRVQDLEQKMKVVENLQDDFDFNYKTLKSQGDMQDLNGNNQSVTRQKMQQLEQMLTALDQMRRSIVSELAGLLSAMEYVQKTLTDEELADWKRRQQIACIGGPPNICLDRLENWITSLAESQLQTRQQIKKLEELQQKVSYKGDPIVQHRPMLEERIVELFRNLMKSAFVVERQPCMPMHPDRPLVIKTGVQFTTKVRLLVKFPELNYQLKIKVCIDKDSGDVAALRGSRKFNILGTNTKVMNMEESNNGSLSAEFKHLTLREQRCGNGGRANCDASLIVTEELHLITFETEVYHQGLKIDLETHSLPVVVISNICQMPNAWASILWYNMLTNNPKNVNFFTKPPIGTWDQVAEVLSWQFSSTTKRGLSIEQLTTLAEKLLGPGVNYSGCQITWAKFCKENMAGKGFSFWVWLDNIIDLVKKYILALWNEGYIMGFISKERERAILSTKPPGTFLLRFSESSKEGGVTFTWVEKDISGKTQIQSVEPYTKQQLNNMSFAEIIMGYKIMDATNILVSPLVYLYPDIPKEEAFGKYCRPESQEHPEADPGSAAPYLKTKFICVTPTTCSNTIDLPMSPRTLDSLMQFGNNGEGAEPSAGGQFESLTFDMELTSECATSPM
Chain of Cellular tumor antigen p53 (Homo sapiens) (P04637 whole entry, looked up): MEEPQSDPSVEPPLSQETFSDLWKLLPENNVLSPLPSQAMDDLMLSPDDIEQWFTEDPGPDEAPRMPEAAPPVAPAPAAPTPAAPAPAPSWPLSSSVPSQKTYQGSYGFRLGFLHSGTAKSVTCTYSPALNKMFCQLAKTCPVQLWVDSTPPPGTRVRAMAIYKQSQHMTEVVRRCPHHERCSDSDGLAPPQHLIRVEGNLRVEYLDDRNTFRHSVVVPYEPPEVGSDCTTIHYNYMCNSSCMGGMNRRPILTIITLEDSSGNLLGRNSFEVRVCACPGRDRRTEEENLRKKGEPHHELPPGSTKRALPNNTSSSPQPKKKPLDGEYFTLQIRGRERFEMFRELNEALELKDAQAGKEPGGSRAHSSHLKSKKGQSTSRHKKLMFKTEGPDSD

O=C1NC(=O)C2CC=CCC12 (stereo unspecified)
not listed: [19] | [20]
inactive: all other assays above

CCCCCC1CCCC(=O)O1 (stereo unspecified)
not listed: [1]
inactive: all other assays above

CC1=C(CC(=O)O)c2cc(F)ccc2/C1=C\c1ccc(S(C)=O)cc1 (stereo unspecified)
active: [4] 180 µM | [15] 23 µM | [17] 26.5 µM
not listed: [1] | [3] | [10] | [18] | [20]
inactive: all other assays above

O=C(O)Cc1c[nH]c2ccccc12
active: [15] 74.1 µM
not listed: [18] | [19]
inactive: all other assays above

O=C(OCc1ccccc1)c1ccccc1
active: [3] 175 µM
not listed: [1] | [16]
inactive: all other assays above

COc1c2occc2cc2ccc(=O)oc12
active: [10] 53.7 µM | [17] 14.5 µM
not listed: [3] | [4] | [13] | [15] | [19] | [20]
inactive: all other assays above

COC(=O)/C=C\C(=O)OC
active: [19] 28.1 µM | [8] 100 µM | [10] 49.6 µM | [15] 10.5 µM
not listed: [1]
inactive: all other assays above
